We go through 1 molecule from ChEMBL document CHEMBL2218924, “A broad activity screen in support of a chemogenomic map for kinase signalling research and drug discovery” (Biochem J, 2013).

SMILES strings stand for the structures.

The target in test [1] is Tyrosine-protein kinase SYK (Homo sapiens) (UniProt P43405). Particulars: at 10 µM.
The target of test [2] is T1, Mitogen-activated protein kinase kinase kinase 7 (Homo sapiens) (UniProt O43318).
T1 sequence (whole entry): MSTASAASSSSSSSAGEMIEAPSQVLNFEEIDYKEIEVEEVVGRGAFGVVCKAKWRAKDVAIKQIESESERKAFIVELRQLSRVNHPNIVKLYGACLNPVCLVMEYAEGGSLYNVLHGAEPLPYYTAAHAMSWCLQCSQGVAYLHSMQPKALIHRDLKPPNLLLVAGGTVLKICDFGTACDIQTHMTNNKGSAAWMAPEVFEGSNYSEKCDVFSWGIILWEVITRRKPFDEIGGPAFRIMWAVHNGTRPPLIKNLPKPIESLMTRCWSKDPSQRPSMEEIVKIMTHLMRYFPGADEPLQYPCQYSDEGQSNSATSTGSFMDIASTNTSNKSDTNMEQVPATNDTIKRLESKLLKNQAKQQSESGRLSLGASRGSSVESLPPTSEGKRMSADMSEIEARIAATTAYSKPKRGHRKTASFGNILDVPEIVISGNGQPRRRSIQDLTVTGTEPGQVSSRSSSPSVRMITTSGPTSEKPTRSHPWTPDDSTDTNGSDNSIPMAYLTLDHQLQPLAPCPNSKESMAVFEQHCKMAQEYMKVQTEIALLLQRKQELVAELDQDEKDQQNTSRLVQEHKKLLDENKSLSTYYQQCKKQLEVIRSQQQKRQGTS
The note with it: at 1 µM.

Test [3] concerns the target T2, Serine/threonine-protein kinase TAO1 (Homo sapiens) (UniProt Q7L7X3).
T2 sequence (whole entry): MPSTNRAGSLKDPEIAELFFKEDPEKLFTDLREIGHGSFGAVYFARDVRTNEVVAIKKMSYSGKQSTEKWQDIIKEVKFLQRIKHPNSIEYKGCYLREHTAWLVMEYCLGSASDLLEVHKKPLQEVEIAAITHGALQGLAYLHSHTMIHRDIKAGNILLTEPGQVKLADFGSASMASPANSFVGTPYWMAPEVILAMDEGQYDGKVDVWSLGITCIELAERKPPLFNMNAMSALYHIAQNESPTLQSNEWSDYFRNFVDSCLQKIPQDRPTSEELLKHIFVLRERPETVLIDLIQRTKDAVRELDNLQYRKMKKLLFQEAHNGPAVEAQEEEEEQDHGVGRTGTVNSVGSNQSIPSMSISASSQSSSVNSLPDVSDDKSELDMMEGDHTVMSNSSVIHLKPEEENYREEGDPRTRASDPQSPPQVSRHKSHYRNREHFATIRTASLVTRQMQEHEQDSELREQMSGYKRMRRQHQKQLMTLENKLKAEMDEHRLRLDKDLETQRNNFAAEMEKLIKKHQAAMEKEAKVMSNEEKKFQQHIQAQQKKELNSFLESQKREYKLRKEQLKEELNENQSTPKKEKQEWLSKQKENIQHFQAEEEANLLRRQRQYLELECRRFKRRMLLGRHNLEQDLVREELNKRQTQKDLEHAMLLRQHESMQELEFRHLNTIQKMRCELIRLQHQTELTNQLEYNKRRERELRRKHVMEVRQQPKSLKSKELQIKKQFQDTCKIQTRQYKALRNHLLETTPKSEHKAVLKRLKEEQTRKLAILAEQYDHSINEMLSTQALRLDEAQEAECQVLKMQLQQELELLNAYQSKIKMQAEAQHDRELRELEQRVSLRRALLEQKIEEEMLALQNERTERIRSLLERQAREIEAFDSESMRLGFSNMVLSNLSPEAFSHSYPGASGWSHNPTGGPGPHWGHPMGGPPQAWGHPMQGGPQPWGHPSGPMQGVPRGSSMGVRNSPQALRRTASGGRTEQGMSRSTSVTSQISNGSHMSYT
Particulars: at 1 µM.

Test [4] deals with T2, Serine/threonine-protein kinase TAO1 (Homo sapiens). The note with it: at 10 µM.
Test [5] concerns the target T3, Serine/threonine-protein kinase TAO2 (Homo sapiens) (UniProt Q9UL54).
T3 sequence (whole entry): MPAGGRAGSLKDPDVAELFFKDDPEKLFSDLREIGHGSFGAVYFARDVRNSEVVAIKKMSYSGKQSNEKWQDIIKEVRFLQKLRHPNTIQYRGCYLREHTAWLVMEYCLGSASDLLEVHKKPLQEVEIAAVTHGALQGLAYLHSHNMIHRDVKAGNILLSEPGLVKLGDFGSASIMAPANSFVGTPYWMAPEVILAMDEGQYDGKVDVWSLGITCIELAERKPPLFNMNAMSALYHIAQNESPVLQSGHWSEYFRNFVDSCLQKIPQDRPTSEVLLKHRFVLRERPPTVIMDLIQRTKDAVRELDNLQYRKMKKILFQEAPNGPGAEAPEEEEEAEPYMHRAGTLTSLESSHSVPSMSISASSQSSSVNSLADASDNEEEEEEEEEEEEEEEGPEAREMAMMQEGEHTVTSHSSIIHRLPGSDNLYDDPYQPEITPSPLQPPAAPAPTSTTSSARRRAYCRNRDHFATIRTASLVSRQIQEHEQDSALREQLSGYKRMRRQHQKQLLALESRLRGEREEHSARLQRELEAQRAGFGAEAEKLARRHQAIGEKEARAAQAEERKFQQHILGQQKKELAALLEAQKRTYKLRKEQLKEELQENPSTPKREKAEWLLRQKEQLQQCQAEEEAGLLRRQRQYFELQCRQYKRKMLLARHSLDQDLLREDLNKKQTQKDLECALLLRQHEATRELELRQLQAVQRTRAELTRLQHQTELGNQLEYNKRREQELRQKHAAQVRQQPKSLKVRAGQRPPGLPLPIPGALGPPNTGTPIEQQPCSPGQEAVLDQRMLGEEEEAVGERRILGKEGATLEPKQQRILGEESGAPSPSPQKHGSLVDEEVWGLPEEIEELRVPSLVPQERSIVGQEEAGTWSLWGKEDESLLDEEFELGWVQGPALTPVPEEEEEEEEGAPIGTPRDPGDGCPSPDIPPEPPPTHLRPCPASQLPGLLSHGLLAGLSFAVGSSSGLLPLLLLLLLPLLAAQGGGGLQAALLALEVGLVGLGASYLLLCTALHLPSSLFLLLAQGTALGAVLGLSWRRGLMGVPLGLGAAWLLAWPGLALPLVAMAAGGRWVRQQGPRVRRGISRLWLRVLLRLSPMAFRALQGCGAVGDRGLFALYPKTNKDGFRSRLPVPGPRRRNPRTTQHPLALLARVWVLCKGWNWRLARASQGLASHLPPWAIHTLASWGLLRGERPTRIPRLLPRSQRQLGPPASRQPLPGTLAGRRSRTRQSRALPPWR
Particulars: at 1 µM.

Test [6] has as its target T3, Serine/threonine-protein kinase TAO2 (Homo sapiens). The note with it: at 10 µM.
Test [7] deals with T4, Serine/threonine-protein kinase TAO3 (Homo sapiens) (UniProt Q9H2K8).
T4 sequence (whole entry): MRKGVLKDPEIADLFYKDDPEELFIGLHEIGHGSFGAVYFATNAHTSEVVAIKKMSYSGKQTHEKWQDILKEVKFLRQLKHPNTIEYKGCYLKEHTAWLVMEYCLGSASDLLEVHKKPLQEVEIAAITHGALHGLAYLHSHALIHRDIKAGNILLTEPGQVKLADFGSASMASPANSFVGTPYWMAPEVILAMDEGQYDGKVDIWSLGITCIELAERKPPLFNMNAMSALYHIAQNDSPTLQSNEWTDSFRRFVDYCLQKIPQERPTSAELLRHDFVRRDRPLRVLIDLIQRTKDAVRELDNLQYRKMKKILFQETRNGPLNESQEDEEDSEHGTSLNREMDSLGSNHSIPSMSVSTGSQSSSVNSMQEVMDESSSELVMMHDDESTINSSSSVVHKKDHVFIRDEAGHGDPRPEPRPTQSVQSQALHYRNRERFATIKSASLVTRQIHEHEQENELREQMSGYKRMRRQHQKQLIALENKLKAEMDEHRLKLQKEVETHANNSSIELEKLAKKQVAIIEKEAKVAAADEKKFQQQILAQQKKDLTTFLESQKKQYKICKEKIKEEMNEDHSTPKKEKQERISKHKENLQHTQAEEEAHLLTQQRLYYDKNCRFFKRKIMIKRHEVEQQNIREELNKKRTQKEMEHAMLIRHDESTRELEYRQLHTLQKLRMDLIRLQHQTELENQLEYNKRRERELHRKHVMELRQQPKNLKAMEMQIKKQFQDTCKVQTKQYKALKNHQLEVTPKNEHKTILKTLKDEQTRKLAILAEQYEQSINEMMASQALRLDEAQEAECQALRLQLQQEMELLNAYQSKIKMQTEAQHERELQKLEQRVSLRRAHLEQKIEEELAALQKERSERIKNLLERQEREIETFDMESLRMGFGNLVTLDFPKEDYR
Particulars: at 1 µM.

The target of test [8] is T4, Serine/threonine-protein kinase TAO3 (Homo sapiens). The note with it: at 10 µM.
Test [9] has as its target T5, Serine/threonine-protein kinase TBK1 (Homo sapiens) (UniProt Q9UHD2).
T5 sequence (whole entry): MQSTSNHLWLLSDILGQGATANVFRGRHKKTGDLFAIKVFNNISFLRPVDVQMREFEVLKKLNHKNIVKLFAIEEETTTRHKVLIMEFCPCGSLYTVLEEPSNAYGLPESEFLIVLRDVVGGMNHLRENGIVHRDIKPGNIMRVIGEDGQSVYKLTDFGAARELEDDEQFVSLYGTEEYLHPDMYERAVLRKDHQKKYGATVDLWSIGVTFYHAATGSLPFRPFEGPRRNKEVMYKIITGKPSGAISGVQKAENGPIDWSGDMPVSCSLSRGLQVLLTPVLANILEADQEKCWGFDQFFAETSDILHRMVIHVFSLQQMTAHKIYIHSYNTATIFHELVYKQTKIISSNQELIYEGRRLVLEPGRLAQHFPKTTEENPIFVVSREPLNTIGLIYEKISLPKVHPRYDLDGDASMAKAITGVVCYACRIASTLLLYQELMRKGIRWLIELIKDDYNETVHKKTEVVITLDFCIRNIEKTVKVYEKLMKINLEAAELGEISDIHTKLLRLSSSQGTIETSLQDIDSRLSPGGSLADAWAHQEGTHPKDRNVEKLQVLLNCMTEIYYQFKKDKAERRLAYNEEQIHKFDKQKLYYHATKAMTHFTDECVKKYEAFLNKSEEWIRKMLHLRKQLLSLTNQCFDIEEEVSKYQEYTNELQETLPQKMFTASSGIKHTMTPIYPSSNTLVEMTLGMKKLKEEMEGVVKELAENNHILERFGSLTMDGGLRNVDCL
Particulars: at 1 µM.

Regarding `O=C1NC(=O)c2cc(Nc3ccc(F)cc3)c(Nc3ccc(F)cc3)cc21`, the residual activity in test [1] came to 78%; in test [2] it was 83%; in [3], 83%; in test [4], 39%; in test [5], 63%; in [6], 21%. The results for the residual activity in test [7], in test [8] and in test [9] were 79%, 37% and 69%, respectively.
